Screens from PubChem.
The list is not random: actives were taken first. Their share in the collection is about 11%.
BAZ2B inh – BAZ2B (human) inhibition; Q9UIF8; AlphaScreen BAZ2B-H3K14Ac peptide displacement; Potency, µM (series often up to 114 µM), inactives show at the top dose activity change, negative = inhibition, actives largely listed as inhibitors; actives 4.4% (n = 360,000); AID 504333; further: potency means the concentration at half of the fitted maximal effect; on the % scale 0 is the no-effect control and ±100 the full control effect; nearly all actives have a fitted effect of over 60% in size
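AlphaScreen displacement of biotin-H3(5-23)K14Ac peptide (50 nM final) from BAZ2B (50 nM final) in PBS pH 7.4, 0.01% Tween-20; complex preformed 30 min RT, then compounds (top 110 uM) 30 min RT, beads 20 min dark.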
JMJD2A Tudor inh – JMJD2A Tudor domain (human) inhibition; AlphaScreen JMJD2A-Tudor / H3K4me3 peptide binding; actives 4.4% (n = 390,000); O75164; Potency, µM (series often up to 114 µM), for the others: top-dose activity change, negative = inhibition, most hits filed as inhibitors; AID 504339; further: potency means the concentration at half of the fitted maximal effect; on the % scale 0 is the no-effect control and ±100 the full control effect; nearly all actives have a fitted effect of over 50% in size
Target sequence (O75164 whole entry, looked up, the tested form may be a part): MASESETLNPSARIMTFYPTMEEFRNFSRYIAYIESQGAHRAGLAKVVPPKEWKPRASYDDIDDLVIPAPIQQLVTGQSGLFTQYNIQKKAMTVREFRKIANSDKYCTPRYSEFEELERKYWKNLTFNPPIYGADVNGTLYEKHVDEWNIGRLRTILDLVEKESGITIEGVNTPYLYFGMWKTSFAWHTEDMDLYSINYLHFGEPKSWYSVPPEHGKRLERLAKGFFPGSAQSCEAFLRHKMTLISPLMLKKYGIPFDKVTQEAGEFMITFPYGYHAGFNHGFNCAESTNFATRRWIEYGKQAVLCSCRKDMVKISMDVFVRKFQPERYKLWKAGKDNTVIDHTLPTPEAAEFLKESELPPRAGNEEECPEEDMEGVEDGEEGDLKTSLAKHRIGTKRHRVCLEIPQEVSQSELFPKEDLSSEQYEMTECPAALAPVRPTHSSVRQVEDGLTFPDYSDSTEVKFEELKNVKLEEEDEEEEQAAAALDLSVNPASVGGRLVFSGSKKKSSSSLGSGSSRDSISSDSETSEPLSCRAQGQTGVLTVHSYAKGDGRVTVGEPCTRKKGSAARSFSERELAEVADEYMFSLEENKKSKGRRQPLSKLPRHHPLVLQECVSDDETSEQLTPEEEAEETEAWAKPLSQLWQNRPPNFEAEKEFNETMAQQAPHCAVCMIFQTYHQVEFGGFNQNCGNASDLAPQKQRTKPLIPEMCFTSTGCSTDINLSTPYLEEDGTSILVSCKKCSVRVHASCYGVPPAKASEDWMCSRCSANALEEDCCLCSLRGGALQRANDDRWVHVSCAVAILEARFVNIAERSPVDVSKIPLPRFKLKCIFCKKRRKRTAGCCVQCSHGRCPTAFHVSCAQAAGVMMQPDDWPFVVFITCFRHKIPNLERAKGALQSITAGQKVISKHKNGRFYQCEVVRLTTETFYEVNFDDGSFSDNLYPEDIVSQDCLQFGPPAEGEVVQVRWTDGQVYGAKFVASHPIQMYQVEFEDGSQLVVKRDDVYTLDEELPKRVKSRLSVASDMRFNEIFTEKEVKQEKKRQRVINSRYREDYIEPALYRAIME
G9a inh – G9a (human) methyltransferase inhibition. Potency, µM (doses to about 102 µM), inactives show at the highest dose activity, negative = inhibition, usual class: inhibitors. actives 8.8% (n = 350,000). G9a H3K9 monomethylation, AlphaScreen, 2 h. Q96KQ7; further: potency means the concentration at half of the fitted maximal effect; on the % scale 0 is the no-effect control and ±100 the full control effect; nearly all actives have a fitted effect of over 75% in size
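Quantitative HTS format: methyltransferase activity on a biotin-tagged H3K9 peptide is measured by AlphaScreen, using a rabbit anti-monomethyl-H3K9 antibody with streptavidin donor and anti-IgG acceptor beads. Final levels are 20 nM enzyme, 500 nM peptide, 20 uM SAM; 2 h RT.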
L3MBTL1 inh – L3MBTL1 (human) inhibition; AlphaScreen L3MBTL1–H3K9me1 peptide binding; Q9Y468; actives 0.66% (n = 230,000); AID 485360; Potency, µM (titrated, usually from 57.1 µM), without a hit: top-dose activity, negative = inhibition, actives largely listed as inhibitors; further: potency means the concentration at half of the fitted maximal effect; on the % scale 0 is the no-effect control and ±100 the full control effect; nearly all actives have a fitted effect of over 60% in size
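First, the protein-peptide complex forms for 30 min at room temperature (L3MBTL1 50 nM, biotinylated H3K9me1 peptide 75 nM). Next, compounds are pin-transferred and incubated 30 min. Finally, AlphaScreen beads are added and read after 30 min.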
PI5P4K alpha inh – blocks human PI5P4K alpha kinase activity | AID 652105 | PI5P4Kalpha enzyme, ADP-Glo luminescence, 60 min; stronger effect = lower value | P48426 | max response, % | actives 1.2% (n = 330,000); active means max response of -50% or lower; inconclusive means between -30% and -50%; inactive means -30% or higher; further: value at the top dose of about 77 µM; on the % scale 0 is the no-effect control and ±100 the full control effect
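ADP-Glo luminescence end-point read after a 60 min room-temperature kinase reaction of PI5P4Kalpha plus substrate, initiated with ATP at 5 microM final. Buffer: 0.038 M HEPES pH 7.4, EGTA, 0.1% CHAPS, 5% DMSO.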
HP1b chromo inh – HP1-beta chromodomain-methylated histone interaction inhibition; AID 540317; AlphaScreen HP1-beta / biotin-H3K9me3 peptide binding; P83916; Potency, µM (highest dose often 114 µM), without a hit: at the top dose activity change, negative = inhibition, hits mostly inhibitors; actives 0.56% (n = 390,000); further: potency means the concentration at half of the fitted maximal effect; nearly all actives have a fitted effect of over 70% in size
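HP1-beta protein (50 nM final) preincubated 30 min at room temperature with biotinylated H3(1-18)K9me3 peptide (50 nM) in PBS pH 7.4, 0.01% Tween-20, then compound added for 30 min. AlphaScreen streptavidin donor/nickel chelate acceptor beads (10 ug/mL final), 30 min dark, luminescence read.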
Numbers without * were called inactive; ? = inconclusive; . = no result given; ! = not active in a repeat; [ ] = another dose, or the depositor's remark. Unless noted, the call rests on the fitted dose curve; in most records, active means well fitted inhibition curve with a large enough effect; inconclusive means small, poorly fitted or top-dose-only effect; inactive means no such curve, though single readings can be large or run the other way.

SMILES | BAZ2B inh | JMJD2A Tudor inh | G9a inh | L3MBTL1 inh | PI5P4K alpha inh | HP1b chromo inh
CCc1cccc(NS(=O)(=O)c2ccc3c(c2)N(C)CCO3)c1 | ? | 32µM* | ? | . | -4 | -9%
COc1ccc(Nc2cc(C(=O)NCc3ccco3)c3ccccc3n2)c(OC)c1 | 50µM* | ? | ? | -1% | 2 | -24%
CC1CCN(S(=O)(=O)c2ccc(C(=O)Nc3nnc(C4=COCCO4)o3)cc2)CC1 | ? | -7% | ? | . | 0 | 48%
COc1cc(NC(=O)c2nn(-c3ccc(F)cc3)c(=O)n(C)c2=O)cc(OC)c1OC | 0% | -21% | 14%[59 µM] | . | . | 24%[57 µM]
c1ccc(N2CCN(Cc3ccnc4ccccc34)CC2)cc1 | ? | 56µM* | 4.5µM* | -13% | . | 25%
O=C(NCCc1nc2ccccc2[nH]1)/C(=C/c1ccco1)NC(=O)c1ccccc1Br | -10% | -22% | ? | -13% | 0 | 27%
O=C1C2C3C=CC(C3=C(c3ccccc3)c3ccccc3)C2C(=O)N1CCO (stereo not drawn) | -9% | -33% | -26%[59 µM] | . | -1 | 5%
CN(C(=O)CSc1ncccc1C(=O)O)c1ccccc1 | 1% | -16% | 28%[12.7 µM] | -1% | . | 25%
NC(=O)C[C@@H](N)C(=O)O | . | . | 37%[59 µM] | . | . | .
CC(OC(=O)c1ccc2c(c1)S(=O)(=O)c1ccccc1C2=O)C(N)=O (stereo not drawn) | -9% | -13% | 45µM* | . | 0 | -7%
CC(=O)c1c(O)c(C)c(O)c2c1OC1=CC(=O)C(C(C)=O)C(=O)[C@@]12C (stereo partly drawn) | -27% | -32% | 50µM* | . | 0 | 15%
NC(=O)C1CCN(C(=O)C2c3ccccc3C(=O)N3CCc4ccccc4C23)CC1 (stereo not drawn) | ? | -18% | 79µM* | -10% | . | 9%
CCC1CCc2nc3sc(C(=O)Nc4cccc(F)c4)c(N)c3cc2C1 (stereo not drawn) | 3% | -10% | -26%[59 µM] | . | . | 39%
S=C(NCCCc1cnc[nH]1)NCCCN(Cc1ccc(Cl)cc1)c1ccc(-c2ccccc2)cn1 | . | 50µM* | . | . | . | ?
CC(=O)Oc1ccc2c(=O)c(Oc3ccccc3)c(C)oc2c1OC(C)=O | -5% | ? | 3.2µM* | -12% | -21 | 38%
Cc1cccc(N2CCN(c3ccc4cc(S(=O)(=O)N5CCCCC5)ccc4n3)CC2C)c1 (stereo not drawn) | -18%[57.1 µM] | ? | 25µM* | . | 1 | 41%
Cc1ccc(C(=O)NCc2ccncc2)cc1S(=O)(=O)Nc1cccc(C)c1C | -18% | -5% | -47% | . | -3 | 13%
COc1ccccc1CNC(=O)[C@H](Cc1c[nH]c2ccccc12)NC(=O)[C@@H]1Cc2ccccc2CN1 | ? | -27% | 13µM* | -11% | -5 | 26%
COc1ccc(-c2cc(C(=O)OC(C)C(=O)c3ccccc3)c3cccc(Cl)c3n2)cc1 (stereo not drawn) | 13% | 12% | 8%[59 µM] | . | . | 63%
O=C(N/N=C/c1ccc(Sc2ccccn2)o1)c1cc2ccccc2cc1O | -7% | -33% | -11%[59 µM] | ? | -67* | -4%
CN1CCN(CC(O)c2ccccc2)CC1 (stereo not drawn) | -4% | . | 27% | -28% | . | .
Cc1ccc(C(=O)Nc2ccc(Cl)c(-c3nc4ncccc4o3)c2)c(C)c1 | 0% | -1% | 11%[59 µM] | . | . | 38%
COCCCn1c(-c2ccc(Cl)cc2)n[nH]c1=S | -17% | 7.9µM* | 4µM* | . | 2 | -11%
CSc1ccc(S(=O)(=O)NCC(=O)OCC(=O)N2CC(C)CC(C)C2)cc1[N+](=O)[O-] (stereo not drawn) | -9% | -21% | 50µM* | -8% | 5 | -9%
N#Cc1cccc(NC(=O)Cn2c3[n+](c4ccc(C(F)(F)F)cc42)CCCCC3)c1 | 2% | -15% | 8.9µM* | 4% | -1 | 1%
SMILES | BAZ2B inh | JMJD2A Tudor inh | G9a inh | L3MBTL1 inh | PI5P4K alpha inh | HP1b chromo inh
Clc1cc2c(c(CSc3nc4ccccc4n4cccc34)c1)OCOC2 | -9% | 0% | 45µM* | 12% | 3 | 53%
COc1cc(CNCc2ccccn2)ccc1OCC(=O)NC(C)(C)C | 50µM* | ? | 2%[59 µM] | -18% | -4 | 36%
Cc1ccc(CNC(=O)CCCN2C(=O)c3cccnc3Oc3ccc(Cl)cc32)cc1 | -4% | -15% | -31%[59 µM] | . | . | 28%
COCCn1c(SCC(=O)c2ccc(CNC(C)=O)o2)nc2ccccc2c1=O | -10% | 79µM* | -50%[59 µM] | -3% | 3 | 25%
CCCCNC(=S)NCCCN(Cc1ccc(Cl)c(Cl)c1)c1ccc(Br)cn1 | . | -30% | . | . | . | .
O=C(Cn1cc(SCc2c(F)cccc2Cl)c2ccccc21)N1CCCCCC1 | -19% | -5% | 4%[59 µM] | . | . | 85%
O=C(Nc1ccc(C(=O)O)cc1)/C(=C\c1ccco1)NC(=O)c1ccc(Br)o1 | -2% | ? | 35µM* | . | -12 | ?
Nc1cc(-c2ccccc2)ccc1O | ? | ? | 22µM* | -14% | -9 | -22%
Cc1cccc(NC(=O)Cn2c(O)c(N=NC(=O)c3ccccc3O)c3ccccc32)c1 | 79µM* | ? | -6%[59 µM] | -2% | -4 | 22%
CNc1nc(-c2ccc([N+](=O)[O-])cc2)cs1 | 9% | -13% | -38%[59 µM] | -3% | -7 | 0%
N[C@@H](CSS(=O)(=O)O)C(=O)O | . | . | -31%[59 µM] | . | . | .
Cc1ccc(CSc2nc3ccc(NC(=O)CC(C)C)cc3s2)cc1 | -12% | -7% | 2%[59 µM] | . | . | 30%
COc1cc(OC)cc(C(=O)Oc2c(Sc3ccccc3)c(C)nn2C(C)(C)C)c1 | -1% | 25% | 27%[59 µM] | . | . | 47%
Cc1cccc(C(=O)NCCc2n[nH]c(=S)n2C)c1 | -2% | ? | 11µM* | -17% | -10 | 10%
Cn1nnnc1Sc1ncnc2scc(-c3cccs3)c12 | 10µM* | 25µM* | -21%[0.501 µM] | -1% | . | ?
Cc1cc(NC(=O)CSc2nnc3c(C)cc4cc5c(cc4n23)OCO5)no1 | -3% | . | 35µM* | 9% | . | .
Cc1nn(-c2ccc(N3CCCC3)nn2)c(C)c1CCC(=O)NCc1ccccc1 | -21% | -10% | 4%[59 µM] | . | . | 51%
Fc1ccc(F)c(C2=NNC(=Nc3ccccc3F)SC2)c1 | -31% | -34% | 10%[59 µM] | -17% | 3 | -7%
